Molecules are shown by their SMILES. A number with no mark means an inactive call. For part of these data: Entries with a potency or affinity are not part of this list. Active and inactive are the calls of the source. Unless noted, the rule behind the calls is not given here.

Assay [1] is described as follows: antimalarial activity against Dd2 strain (AID 2302;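 active = growth inhibition above 50% at the single 2 µM test dose, taken to imply half-maximal potency below 2 µM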;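 note: 0% = DMSO untreated growth and 100% = chloroquine plus artemisinin killed control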). The conditions noted are these: P. falciparum Dd2 in RBCs, LDH growth readout, 72 h; at 2 µM; stronger effect = higher value.
Assay [2] is described as follows: human hepatoma cell viability loss – ATP luminescence, cytotoxicity control for P. falciparum antimalarial project, primary screen (AID 2303;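 active = inhibition above 50%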;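 note: 0% = DMSO wells and 100% = digitonin-killed cells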). Conditions: HepG2 viability, 24-48 h, at 10 µM, stronger effect = higher value.
Assay [3] addresses L-lactate dehydrogenase (Plasmodium falciparum (isolate CDC / Honduras)) (UniProt Q27743). Kind of assay: PfLDH activity inhibition – cell lysate, 3D7 strain, counter-screen for P. falciparum growth inhibition project (AID 2304).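 Note: 0% = vehicle and 100% = reference inhibitor.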 Conditions: P. falciparum 3D7 crude extract, LDH APAD/NBT absorbance; at 2 µM; stronger effect = higher value. A general note: Counterscreens check selectivity or assay interference.

Assay [4] in a line: inhibition of 3D7 malaria parasite growth – strain 3D7 (AID 2306).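 Note: 0% = DMSO wells and 100% = chloroquine plus artemisinin control wells.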 The conditions noted are these: P. falciparum 3D7 erythrocytic growth, LDH absorbance, 72 h; at 2 µM; stronger effect = higher value.
In assay [5] the target is Calcium-dependent protein kinase 1 (Plasmodium falciparum (isolate 3D7)) (UniProt P62344). Kind of assay: PfCDPK1 kinase inhibitors, biochemical, TCAMS library (AID 1159585; cut-off not given, nearly all actives have IC50 up to about 0.98 µM;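 note: inhibitors leave more ATP so luminescence rises with inhibition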). Conditions: recombinant PfCDPK1, Kinase-Glo ATP depletion luminescence.
Assay [6] deals with Plasmodium falciparum protein kinase 6 (PK6, PF3D7_1337100) (UniProt Q8IDW1). As to the kind of experiment: PfPK6 kinase inhibitors, biochemical, TCAMS library (AID 1159586). Conditions: recombinant PfPK6, Kinase-Glo ATP depletion luminescence.
Assay [7] deals with Protein kinase 7 (PK7), Plasmodium falciparum 3D7 (PF3D7_0213400) (UniProt Q7YTF7). As to the kind of experiment: inhibition of Plasmodium PK7 catalytic activity – biochemical, TCAMS antimalarial set, Kinase-Glo luminescence (AID 1159587). The conditions noted are these: recombinant PfPK7, Kinase-Glo ATP depletion luminescence. (In Kinase-Glo more light means more ATP remaining.)

In assay [8] the target is Calcium-dependent protein kinase 4 (Plasmodium falciparum (isolate 3D7)) (UniProt Q8IBS5). Kind of assay: PfCDPK4 kinase inhibitors, biochemical, TCAMS library (AID 1159588; cut-off not given, nearly all actives have IC50 up to about 0.91 µM). The conditions noted are these: recombinant PfCDPK4, Kinase-Glo ATP depletion luminescence.
Calcium-dependent protein kinase 4 (Plasmodium falciparum (isolate 3D7)), sequence (Q8IBS5 whole entry, looked up): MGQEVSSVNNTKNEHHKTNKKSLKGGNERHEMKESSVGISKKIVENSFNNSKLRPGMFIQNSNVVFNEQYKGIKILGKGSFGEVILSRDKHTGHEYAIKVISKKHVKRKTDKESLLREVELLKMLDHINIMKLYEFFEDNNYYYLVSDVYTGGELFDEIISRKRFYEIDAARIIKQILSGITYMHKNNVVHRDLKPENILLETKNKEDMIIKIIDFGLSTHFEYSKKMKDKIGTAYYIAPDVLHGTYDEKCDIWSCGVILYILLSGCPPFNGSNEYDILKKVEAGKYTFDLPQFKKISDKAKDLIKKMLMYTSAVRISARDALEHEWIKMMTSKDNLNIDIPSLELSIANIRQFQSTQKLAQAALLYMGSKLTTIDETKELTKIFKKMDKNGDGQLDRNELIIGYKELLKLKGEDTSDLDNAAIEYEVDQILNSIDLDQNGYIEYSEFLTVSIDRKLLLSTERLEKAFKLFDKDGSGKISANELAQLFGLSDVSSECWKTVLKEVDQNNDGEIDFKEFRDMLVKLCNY

L-lactate dehydrogenase (Plasmodium falciparum (isolate CDC / Honduras)), sequence (Q27743 whole entry, looked up): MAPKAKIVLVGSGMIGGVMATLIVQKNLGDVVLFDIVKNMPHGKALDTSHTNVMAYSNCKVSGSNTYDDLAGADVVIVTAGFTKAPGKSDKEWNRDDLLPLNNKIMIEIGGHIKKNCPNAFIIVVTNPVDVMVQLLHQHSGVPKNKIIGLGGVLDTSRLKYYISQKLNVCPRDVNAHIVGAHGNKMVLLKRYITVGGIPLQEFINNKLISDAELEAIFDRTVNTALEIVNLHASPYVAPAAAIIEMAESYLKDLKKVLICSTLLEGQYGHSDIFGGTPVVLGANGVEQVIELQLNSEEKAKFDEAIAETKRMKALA
Calcium-dependent protein kinase 1 (Plasmodium falciparum (isolate 3D7)), sequence (P62344 whole entry, looked up): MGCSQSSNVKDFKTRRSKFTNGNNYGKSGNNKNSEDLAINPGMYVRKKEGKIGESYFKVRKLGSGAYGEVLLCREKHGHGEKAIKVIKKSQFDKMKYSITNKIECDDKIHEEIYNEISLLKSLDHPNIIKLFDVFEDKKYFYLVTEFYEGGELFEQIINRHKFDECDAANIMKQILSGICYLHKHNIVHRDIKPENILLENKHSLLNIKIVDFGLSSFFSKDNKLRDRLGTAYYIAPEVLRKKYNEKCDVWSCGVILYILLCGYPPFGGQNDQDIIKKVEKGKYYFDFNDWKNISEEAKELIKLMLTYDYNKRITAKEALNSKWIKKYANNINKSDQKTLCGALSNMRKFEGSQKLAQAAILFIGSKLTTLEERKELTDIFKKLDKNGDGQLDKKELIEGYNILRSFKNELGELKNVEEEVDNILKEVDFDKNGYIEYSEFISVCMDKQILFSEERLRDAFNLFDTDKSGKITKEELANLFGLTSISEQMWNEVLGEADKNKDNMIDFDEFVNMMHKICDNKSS
Plasmodium falciparum protein kinase 6 (PK6, PF3D7_1337100), sequence (Q8IDW1 1-305): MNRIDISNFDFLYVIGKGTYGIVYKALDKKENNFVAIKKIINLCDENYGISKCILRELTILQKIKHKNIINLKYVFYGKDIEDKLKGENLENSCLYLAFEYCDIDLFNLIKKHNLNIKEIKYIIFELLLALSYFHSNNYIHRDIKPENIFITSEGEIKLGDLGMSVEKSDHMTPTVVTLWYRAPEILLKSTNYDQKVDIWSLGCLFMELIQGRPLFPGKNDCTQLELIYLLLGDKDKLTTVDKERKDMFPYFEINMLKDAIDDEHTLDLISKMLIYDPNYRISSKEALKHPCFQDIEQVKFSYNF
Protein kinase 7 (PK7), Plasmodium falciparum 3D7 (PF3D7_0213400), sequence (Q7YTF7 1-343): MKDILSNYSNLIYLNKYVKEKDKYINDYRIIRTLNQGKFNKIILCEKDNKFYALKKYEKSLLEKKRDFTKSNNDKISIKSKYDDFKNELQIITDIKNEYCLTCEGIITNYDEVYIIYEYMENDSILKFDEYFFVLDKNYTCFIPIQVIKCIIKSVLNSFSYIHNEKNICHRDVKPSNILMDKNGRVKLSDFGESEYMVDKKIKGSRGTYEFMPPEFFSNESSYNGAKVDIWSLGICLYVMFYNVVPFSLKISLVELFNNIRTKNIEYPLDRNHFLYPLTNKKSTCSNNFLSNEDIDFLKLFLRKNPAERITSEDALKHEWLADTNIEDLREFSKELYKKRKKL

Regarding `Cc1ccc2oc3cc(-c4nn[nH]n4)ccc3c(=O)c2c1`, the growth inhibition was 96% (active) in assay [1] and 97% (active) in assay [4]. For the same compound, the inhibition (usually the relative decrease from the control value, in per cent) is 2% in assay [2] and -6% in assay [3]. The result in assay [5], in assay [6], in assay [7] and in assay [8] was inactive.
Consider `O=C(Nc1n[nH]c2nc(-c3ccco3)c(Br)cc12)c1ccc(CN2CCCC2)cc1`, for which the growth inhibition in assay [1] is 53% (active); in assay [4], 101% (active). Moreover, the figures for the inhibition in assay [2] and in assay [3] were 1% and 2%, respectively. The outcome in assay [5], in assay [6], in assay [7] and in assay [8] was inactive.
Take `CC(C)(C)c1cc(C(=O)N2CCC(c3ccccn3)CC2)n(Cc2ccccc2)n1`: the growth inhibition in assay [1] was 90% (active); in assay [4] it was 96% (active). Further, the inhibition was 3% in assay [2] and -3% in assay [3]. The outcome in assay [5], in assay [6], in assay [7] and in assay [8] was inactive.
In the case of `OCCN1CCN(C(=S)NC2CCCCC2)CC1`, the results for the growth inhibition in assay [1] and in assay [4] were -1% and 93% (active), respectively. Further, the inhibition was 49% in assay [2] and 1% in assay [3]. Also, the result in assay [5], in assay [6], in assay [7] and in assay [8] was inactive.
`CN1CCC(Oc2ccc(CN3CC[C@H](NC(=O)c4ccc(Cl)c(F)c4)C3)c3ccccc23)C1` (some centres undefined): the growth inhibition in assay [1] is 65% (active); in assay [4] it was 101% (active). The figures for the inhibition in assay [2] and in assay [3] were 51% (active) and 3%, respectively. Moreover, the result in assay [5], in assay [6], in assay [7] and in assay [8] was inactive.
On to `O=C(NCc1cccc(F)c1)Nc1cccc(-c2ccc(-c3nc4ccc(C(F)(F)F)cc4[nH]3)cc2)c1`, for which the results for the growth inhibition in assay [1] and in assay [4] were 20% and 98% (active), respectively. Also, the inhibition was 50% (active) in assay [2] and -4% in assay [3]. Moreover, the result in assay [5], in assay [6], in assay [7] and in assay [8] was inactive.
As to `CC(C)(C)OC(=O)N1CCN(c2ccccc2NC(=O)c2cccc(C(F)(F)F)c2Oc2ccc(F)cc2)CC1`, the growth inhibition in assay [1] was 9%; in assay [4] it was 100% (active). The values for the inhibition in assay [2] and in assay [3] were 3% and -8%, respectively. Besides, the result in assay [5], in assay [6], in assay [7] and in assay [8] was inactive.
On to `CC(C)(C)c1ccc(OC(=O)c2ccc(NC(=O)N[C@@H](Cc3ccc(O)cc3)C(=O)NC3CCN(Cc4ccc(O)cc4)C3)cc2)cc1` (some centres undefined), for which the values for the growth inhibition in assay [1] and in assay [4] were 67% (active) and 92% (active), respectively. Moreover, the inhibition in assay [2] was 0%; in assay [3] it was -3%. Also, the outcome in assay [5], in assay [6], in assay [7] and in assay [8] was inactive.
For the compound `CC(C)Nc1nc(NCCc2cnc[nH]2)nc(Nc2ccc(Oc3ccccc3)cc2)n1`, the growth inhibition in assay [1] was 9%; in assay [4] it was 95% (active). For the same compound, the inhibition in assay [2] was -3%; in assay [3], 1%. Besides, the result in assay [5], in assay [6], in assay [7] and in assay [8] was inactive.
For the compound `CCCCCCCCCN1CC[C@@H](CCCc2ccnc3ccc(O)cc23)[C@@H](CC)C1`, the growth inhibition in assay [1] was 59% (active); in assay [4], 83% (active). Further, the inhibition was 58% (active) in assay [2] and -3% in assay [3]. Further, the result in assay [5], in assay [6], in assay [7] and in assay [8] was inactive.
For the compound `COc1ccc(-c2ccc(CNC(=O)c3ccc(Cl)cc3)c(F)c2)cc1CN1CCCN(C)CC1`, the results for the growth inhibition in assay [1] and in assay [4] were 48% and 99% (active), respectively. In addition, the inhibition is 25% in assay [2] and -5% in assay [3]. Further, the result in assay [5], in assay [6], in assay [7] and in assay [8] was inactive.
For `COc1ccc(C(O)CNC(C)CCc2ccccc2)cc1C(F)(F)F` (centres undefined), the values for the growth inhibition in assay [1] and in assay [4] were 100% (active) and 99% (active), respectively. In addition, the inhibition in assay [2] is 3%; in assay [3], 1%. Further, the outcome in assay [5], in assay [6], in assay [7] and in assay [8] was inactive.
On to `CCCCCN1CCN(Cc2cccc(NC(=O)c3ccc(Cl)c(Cl)c3)c2)CC1`, for which the growth inhibition is 33% in assay [1] and 90% (active) in assay [4]. Further, the inhibition in assay [2] is 24%; in assay [3] it was 3%. Further, the outcome in assay [5], in assay [6], in assay [7] and in assay [8] was inactive.
Consider `CC(CCON1C(N)=NC(N)=NC1(C)C)c1ccc(Cl)c(Cl)c1` (centres undefined), for which the growth inhibition in assay [1] was 97% (active); in assay [4] it was 98% (active). In addition, the inhibition in assay [2] was 60% (active); in assay [3], -3%. Besides, the result in assay [5], in assay [6], in assay [7] and in assay [8] was inactive.
For `O=C(NCCCCN1CCC(c2ccc3c(c2OCC2CC2)CCCC3)CC1)c1ccc(NC(=O)c2ccc(Cl)cc2)cc1`, the results for the growth inhibition in assay [1] and in assay [4] were 93% (active) and 101% (active), respectively. For the same compound, the inhibition is 23% in assay [2] and -4% in assay [3]. Further, the outcome in assay [5], in assay [6], in assay [7] and in assay [8] was inactive.
For `CNCCNc1nccc(N2CCc3ncnc(Nc4ccc(OCc5cccc(F)c5)c(Cl)c4)c3C2)n1`, the growth inhibition in assay [1] is 98% (active); in assay [4] it was 100% (active). Besides, the inhibition is 30% in assay [2] and -4% in assay [3]. In addition, the result in assay [5], in assay [6], in assay [7] and in assay [8] was inactive.
As for `CC(=O)N1N=C(c2ccc(Cl)cc2)Sc2c1nc(-c1ccccc1)n2C(C)=O`, the growth inhibition in assay [1] was 81% (active); in assay [4] it was 105% (active). Further, the inhibition is -3% in assay [2] and 3% in assay [3]. Further, the result in assay [5], in assay [6], in assay [7] and in assay [8] was inactive.
Turning to `Cc1cc(NCCC(=O)NCCOc2ccccc2)nc(NCc2ccccc2C)n1`, the growth inhibition in assay [1] is 29%; in assay [4] it was 92% (active). Further, the inhibition is 17% in assay [2] and 0% in assay [3]. Moreover, the result in assay [5], in assay [6], in assay [7] and in assay [8] was inactive.

Values taken from PubChem BioAssay.
